Assay results as given in PubChem BioAssay AID624504 (Sanford-Burnham Center for Chemical Genomics, 2012).
In all, about 5,000 compounds went through this assay and about 3,900 (78%) were called active. Rule as the data show it: active = inhibition above about 22%; inactive = the rest. So high a share suggests a set chosen from earlier hits. These entries were drawn from the full list.

Assay: fluorescence retest of MPTP screen hits in isolated mitochondria, single concentration (AID 624504);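 also: 0% = DMSO vehicle and 100% = positive control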
Details: membrane potential, Rhodamine 123 fluorescence, at 10 µM, hits give high values

SMILES | inhibition
O=C(/C(=C/c1cccc(Cl)c1)c1nc2ccccc2[nH]1)c1ccccc1 | 77.4% (active)
S=C(NCc1ccc(Cl)cc1)NC1CCCCC1 | 92.6% (active)
Cc1oc2cc([N+](=O)[O-])c(O)c([N+](=O)[O-])c2c1C(=O)c1ccc(Br)cc1 | 61.8% (active)
Cc1nc2ccccc2cc1OCc1ccc(F)cc1 | 100% (active)
S=C(NCC1COc2ccccc2O1)Nc1ccc(Br)cc1 (centres undefined) | 93.1% (active)
CC1=C/C(=N\OS(=O)(=O)c2ccccc2)C=CC1=O | 92.7% (active)
CCc1ccc(NC(=O)Nc2ccncc2)cc1 | 71.8% (active)
Fc1ccc(N2N=C(c3cccs3)CC2c2ccco2)c(F)c1 (centres undefined) | -15.1% (inactive)
COc1cccc(CNc2nc(NCc3ccccc3OC)nc3ccsc23)c1 | 121% (active)
Cc1cc(NC(=O)Nc2ccc(Cl)cc2)n(-c2ccccc2)n1 | 76.2% (active)
CSCCC(NC(=O)c1cc([N+](=O)[O-])cc([N+](=O)[O-])c1)c1nc2ccccc2[nH]1 (centres undefined) | 81.7% (active)
O=C(C/C(=N\NC(=O)c1ccccc1Br)C(F)(F)F)c1cccs1 | 82.3% (active)
CS(=O)(=O)c1sc(C(=O)NC(=S)Nc2ccc(OC(F)(F)F)cc2)c2c1C=CCC2 | 71.2% (active)
CC(C)OCCCNc1ncnc2c1[nH]c1ccc(F)cc12 | 110% (active)
Cc1nc2c(OCc3cccc(Cl)c3)cccn2c1N(C)CC1CC1 | 107% (active)
COc1ccc2sc(N(CCCN(C)C)C(=O)c3ccc(S(=O)(=O)N(C)C4CCCCC4)cc3)nc2c1 | -15.4% (inactive)
CCC(C)N1C(=O)S/C(=C/c2ccc(Sc3nc4ccccc4[nH]3)o2)C1=O (centres undefined) | 91.4% (active)
c1ccc(-c2cc3c(NCC4COc5ccccc5O4)ncnc3s2)cc1 (centres undefined) | 70.6% (active)
COc1ccc2oc(-c3cccc(NC(=O)CSc4ccc(Cl)cc4)c3)nc2c1 | 70.8% (active)
CCC(C)(C)c1ccc(Oc2ccc(NC(=O)COC(=O)C3=COCCO3)cc2)cc1 | 55.3% (active)
O=C(Nc1ccc(C2CC2(Cl)Cl)cc1)c1cccc([N+](=O)[O-])c1 (centres undefined) | 78.1% (active)
CC(NC(=S)Nc1ccccc1)C1COc2ccccc2O1 (centres undefined) | 87% (active)
CCCOc1ccc(Cc2c(Cl)nc(SC)nc2NC)cc1 | 93.6% (active)
CN(C)Cc1ccc(F)cc1Sc1cc(Cl)ccc1Cl | -3.35% (inactive)
FC(F)Oc1ccccc1NC(=S)Nc1cccc(Cl)c1Cl | 44.5% (active)

SMILES | inhibition
Cc1cccc(NC(=O)Nc2cccc(Oc3c(F)c(F)c(F)c(F)c3F)c2)c1 | 62.1% (active)
Cc1cc(C(=O)CSc2nc(N)cc(=O)[nH]2)c(C)n1-c1cccc(F)c1 | 59% (active)
COC(=O)c1ccc(NC(=O)c2ccccc2NS(=O)(=O)c2ccccc2)cc1 | 93.2% (active)
COc1ccc(C(=O)NC2CCCc3c2cnn3-c2cccc(C)c2C)c(OC)n1 (centres undefined) | 84.1% (active)
O=C(Nc1cccc(Cl)c1)Nc1ccccc1NS(=O)(=O)c1cccs1 | 89.6% (active)
CCCCCCc1cc2cc(-c3nnc(-c4ccccc4)o3)c(=O)oc2cc1O | 1.15% (inactive)
FC(F)(F)c1cccc(NC(=S)Nc2cccc(Cl)c2)c1 | 96.6% (active)
CN1CCN(CCNC(=O)Nc2ccc([N+](=O)[O-])cc2)CC1 | 75.1% (active)
O=C(Nc1cccc(-c2cccc(Cl)c2)c1)C1CCN(C2CCC2)CC1 | -9.69% (inactive)
CCCCCCCCCCCCN1C(=O)CSC1c1cccnc1 (centres undefined) | 19.9% (inactive)
CC(C)c1ccc(NC(=S)NC2CC3C=CC2C3)cc1 (centres undefined) | 91% (active)
Cc1ccc(Sc2ccc(NC(=O)c3ccc(F)cc3)cc2C#N)cc1 | 99.4% (active)
O=C(Cc1ccc(Cl)c(Cl)c1)Nc1ccc(SC(F)F)cc1 | 73.8% (active)
O=C(NCCOc1ccccc1F)Nc1ccc(Br)cc1 | 71.7% (active)
Cc1nc2c(OCc3ccc(Cl)cc3)cccn2c1N(C)Cc1cccs1 | 106% (active)
S=C(Nc1ccccc1)Nc1ccc2ccccc2c1 | 89.2% (active)
O=C(Nc1ccc(Cl)cc1)Nc1ccc(Oc2cccnc2)nc1 | 94.2% (active)
CCNS(=O)(=O)c1ccc(NC(=O)Nc2cccc(C(F)(F)F)c2)cc1 | 73.9% (active)
C=CCSc1nsc(NC(=O)Nc2cccc(C(C)=O)c2)n1 | 84.6% (active)
O=C(Nc1nnc(SCc2c(Cl)cccc2Cl)s1)c1cccc([N+](=O)[O-])c1 | 82.1% (active)
NC[C@H](Cc1ccccc1)NCCc1cc(C(F)(F)F)cc(C(F)(F)F)c1 | -12% (inactive)
Cn1nccc1C(=O)NC1CCCc2c1cnn2-c1ccc(F)cc1F (centres undefined) | 101% (active)
COc1ccc(Br)cc1C(=O)NC(=S)Nc1cc(-c2nc3ccccc3[nH]2)ccc1C | 51% (active)
N=c1n(Cc2ccc(Cl)cc2)c2ccccc2n1CC(O)c1ccco1 (centres undefined) | 4.39% (inactive)
c1ccc2c(c1)C(=NC1CCCCC1)NC2=NC1CCCCC1 | 92.1% (active)

SMILES | inhibition
Cc1[nH]n(-c2cccc(Cl)c2)c(=O)c1-c1ccc(Cl)cc1 | 98.6% (active)
Clc1ccc(-c2cc(C3CCNCC3)[nH]n2)c(Cl)c1 | -10.4% (inactive)
Cc1oc2c(F)c(F)c(F)c(F)c2c1S(=O)(=O)Nc1cccc(C(F)(F)F)c1 | 83.5% (active)
COc1cc(NS(=O)(=O)c2ccc(NC(C)=O)cc2)cc(OC)c1 | 47.9% (active)
S=C(NCc1ccc(Cl)cc1)NC12CC3CC(CC(C3)C1)C2 | 83.4% (active)
CN(Cc1cccnc1)C(=O)c1cc(COc2ccc3ncccc3c2)on1 | 73% (active)
Cc1cccc(COc2ccccc2/C=N/Nc2ccc([N+](=O)[O-])cc2)c1 | 81.5% (active)
CCOC(=O)c1c(NC(=O)CSc2cn(CC)c3ccccc23)sc2c1CCC2 | -4.21% (inactive)
CCN(CC)S(=O)(=O)c1ccc(N(C)Cc2ccc(C(F)(F)F)cc2)nc1 | 93.6% (active)
O=C(Nc1nnc(SCc2ccc(Cl)cc2Cl)s1)C1COc2ccccc2O1 (centres undefined) | 72.7% (active)
S=C(Nc1cccc(Cl)c1)Nc1ccc2c(c1)OCCO2 | 100% (active)
S=C(NCCc1ccccc1)NCc1ccccc1Cl | 67.2% (active)
CC(=O)c1c(C)[nH]c(C(=O)OCC(=O)Nc2sc3c(c2C#N)CCCC3)c1C | 82.4% (active)
Cc1ccc(NC(=S)NC(NC(=O)Cc2cccc3ccccc23)C(Cl)(Cl)Cl)cc1 (centres undefined) | 70.9% (active)
NC(N)=N/N=C/c1ccc(Cl)c([N+](=O)[O-])c1 | -8.15% (inactive)
CCCc1nc2scc(-c3ccc(C)cc3)c2c(=O)n1N | 20.9% (active)
Cc1nn(C)cc1CNC(=O)Nc1ccc(Cl)cc1 | 96.6% (active)
CCN1CCC(O)(/C=C/c2ccc(C)cc2)C(C(=O)/C=C/c2ccc(C)cc2)C1 (centres undefined) | -14.1% (inactive)
CCCCCc1c(Cc2ccccc2)ncn1CCc1ccccc1OC | 106% (active)
CCSc1nsc(NC(=O)Nc2cccc(C(C)=O)c2)n1 | 83.6% (active)
COc1cc(NC(=O)Nc2ccc(C)cc2)cc([N+](=O)[O-])c1 | 95.5% (active)
Cc1nc2nc(SCC(=O)Nc3cccc(F)c3)[nH]c2cc1Br | 81.1% (active)
CCCCCOC(=O)NCCOC(=O)Nc1ccc(C(=O)OCC)cc1 | 72.7% (active)
CCc1ccc(Nc2n[n+](-c3ccccc3)c(-c3cccc(Cl)c3Cl)s2)cc1 | 86.2% (active)
